About 83,000 compounds went through this panel and 20% of them were active in at least one assay; those are over-represented in the sample as a whole.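 Cell lines were cultured in 96-well plates, exposed to a single compound concentration, and assessed for percent growth 48 hours later.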 A number with no mark means an inactive call. Active and inactive are the calls of the source. Rule for the calls: active = growth percent below 10; inactive = the rest.
Experiments:
Test in all cases: NCI-60 one-dose screen, 48 h (100 = growth as untreated, 0 = no growth, -100 = all killed)
Settings in all cases: 10 µM unless noted
DU-145 prostate = system: DU-145 prostate
K-562 leukemia = system: K-562 leukemia
MALME-3M melanoma = system: MALME-3M melanoma
MDA-MB-231 breast = system: MDA-MB-231 breast
RXF 393 renal = system: RXF 393 renal
SF-268 CNS = system: SF-268 CNS
SF-295 CNS = system: SF-295 CNS
SF-539 CNS = system: SF-539 CNS
UACC-257 melanoma = system: UACC-257 melanoma
M14 melanoma = system: M14 melanoma
HCT-15 colon = system: HCT-15 colon
HT29 colon = system: HT29 colon
SNB-75 CNS = system: SNB-75 CNS
SNB-19 CNS = system: SNB-19 CNS
U251 CNS = system: U251 CNS
SK-MEL-5 melanoma = system: SK-MEL-5 melanoma
UACC-62 melanoma = system: UACC-62 melanoma
LOX IMVI melanoma = system: LOX IMVI melanoma
SK-MEL-28 melanoma = system: SK-MEL-28 melanoma
PC-3 prostate = system: PC-3 prostate

| Structure (SMILES) | growth (DU-145 prostate) | growth (K-562 leukemia) | growth (MALME-3M melanoma) | growth (MDA-MB-231 breast) | growth (RXF 393 renal) | growth (SF-268 CNS) | growth (SF-295 CNS) | growth (SF-539 CNS) | growth (UACC-257 melanoma) | growth (M14 melanoma) | growth (HCT-15 colon) | growth (HT29 colon) | growth (SNB-75 CNS) | growth (SNB-19 CNS) | growth (U251 CNS) | growth (SK-MEL-5 melanoma) | growth (UACC-62 melanoma) | growth (LOX IMVI melanoma) | growth (SK-MEL-28 melanoma) | growth (PC-3 prostate) [%] |
| --- | --- | --- | --- | --- | --- | --- | --- | --- | --- | --- | --- | --- | --- | --- | --- | --- | --- | --- | --- | --- |
| Cn1c(-c2c(N)n(Cc3cccnc3)c3nc(C#N)c(C#N)nc23)nc2ccccc21 | 95.7% | 51.1% | 53.5% | 89.2% | 65.9% | 98.8% | 110% | 64.7% | 102% | 91.1% | 94.5% | 92.1% | 96.6% | 103% | 94.3% | 89.2% | 89.8% | 97.4% | 113% | – |
| C=CCNc1nc(NN2C(=O)c3cccc4cccc(c34)C2=O)nc(-n2cnc3ccccc32)n1 | 97.9% | 9.94% (active) | 93.5% | 68.3% | 50.3% | 65% | 76.5% | 50.4% | 102% | 97.9% | 66.7% | 88.9% | 39.2% | 83.7% | 63.3% | 64.9% | 77.2% | 77.8% | 103% | – |
| Cc1ccc(C(=O)COc2cccc(/C=C3\Oc4ccccc4C3=O)c2)cc1 | 123% | 75.8% | 106% | 83.1% | 94.5% | 120% | 120% | 103% | 129% | 101% | 105% | 114% | 104% | 99.4% | 99.7% | 123% | 73.2% | 104% | 135% | – |
| CCOP(=O)(OCC)C1CP(=O)(c2ccccc2)CC(C)=C1Cl (centres undefined) | 104% | 93.4% | 90.9% | 95% | 78.1% | 104% | 96.7% | 104% | 92.2% | 63.2% | 102% | 118% | 90.9% | 104% | – | 103% | 95.1% | 88.9% | 104% | 90 |
| CN1C(=O)N(C)C2C1NN=c1s/c(=C\c3ccccc3)c(=O)n12 (centres undefined) | 55% | 20.3% | 51.3% | 68.9% | 54.7% | 57.8% | 34% | 45.1% | 54% | 31% | 27.1% | 77.8% | 11.5% | 45.4% | 42.1% | 41% | 42.2% | 44.6% | 63.2% | – |
| COc1cc(N=Nc2ccc(N)cc2)c(OC)cc1N=Nc1ccccc1.[Cl][Zn][Cl] | 118% | 104% | 74.1% | 84.6% | 114% | 96.5% | 116% | 87.9% | 109% | 101% | 91.2% | 113% | 80.9% | 105% | – | 102% | 92.2% | 88% | 109% | 90.7 |
| C[C@H]1[C@H]2[C@H]3CC[C@@H]4[C@@]5(C)C/C(=C/c6ccco6)C(=O)C(C)(C)[C@@H]5CC[C@@]4(C)[C@]3(C)CC[C@]23CO[C@]1(C)[C@@H](C(=O)/C=C\c1ccco1)C3 | 111% | 93.4% | 23.5% | 94.9% | 98.4% | 97.3% | 107% | 93.8% | 31.5% | 60.5% | 112% | 105% | 88.2% | 91.8% | – | 55.7% | 26% | 93.6% | 43.9% | 79.7 |
| COc1ccc2c(c1)O/C(=C\c1cccc(OCC(=O)Nc3nc4ccccc4s3)c1)C2=O | 28.6% | 5.15% (active) | -43.8% (active) | 74.8% | -29.3% (active) | 24.2% | 99.7% | 97.6% | 106% | 42.9% | 81.5% | 110% | 102% | 83.6% | – | 96.7% | 83.9% | -85% (active) | 96.7% | 35 |
| COc1ccc(-c2nc(SCCC(C)C)nc(N/N=C\c3cccc(Cl)c3)c2C#N)cc1 | 85.4% | 79.7% | 111% | 53% | 87.5% | 71.1% | 55% | 84.3% | 87.3% | 101% | 82.2% | 83.2% | 4.61% (active) | 76.2% | 29.1% | 96% | 89.6% | 70.9% | 112% | – |
| CC(=O)c1ccc(NCC(=O)Nc2ccccn2)cc1 | 107% | 95.6% | 97.6% | 94.1% | 117% | 97.1% | 109% | 106% | 106% | 106% | 109% | 109% | 92.7% | 100% | – | 99.9% | 97% | 101% | 115% | 96.4 |
| COc1ccc(C(=NN=C(N)N)c2ccc(OC)cc2)cc1 | 52.8% | 19.9% | 69.4% | 48.4% | -2.81% (active) | 47.1% | 48.5% | 57.7% | 43.6% | 18.3% | 69.1% | 15.4% | -5.63% (active) | 43.6% | – | 13.9% | 52.6% | 15.8% | 59% | 30.6 |
| NCCCNc1nc2ccccc2c2c(=O)c3cccc(Cl)c3sc12 | -14.3% (active) | -21.1% (active) | 41.6% | -18.3% (active) | 29.5% | 26.5% | 26.8% | 66.3% | 72.8% | -46.4% (active) | -79.6% (active) | -63.2% (active) | 41.7% | 49.8% | – | 60.3% | 51.4% | -90% (active) | 53.2% | – |
| Cc1c(C)c2c(c(C)c1OCC(=O)O)CC[C@@](C)(CCC[C@@H](C)CCC[C@@H](C)CCCC(C)C)O2 | 6.97% [50 µM] (active) | 6.54% [50 µM] (active) | -35.8% [50 µM] (active) | -2.79% [50 µM] (active) | -34.5% [50 µM] (active) | -5.58% [50 µM] (active) | 35.8% [50 µM] | -7.25% [50 µM] (active) | 38.7% [50 µM] | -19.2% [50 µM] (active) | -28.5% [50 µM] (active) | 6.19% [50 µM] (active) | 67.6% [50 µM] | 17% [50 µM] | -30.3% [50 µM] (active) | -77.1% [50 µM] (active) | -75.2% [50 µM] (active) | -83.9% [50 µM] (active) | -15.1% [50 µM] (active) | – |
| Cc1c(C(=O)NC(Cc2ccccc2)C(O)C(=O)NCc2ccc(F)cc2)[nH]c2ccccc2c1=O (centres undefined) | 109% | 94.2% | 111% | 102% | 114% | 104% | 103% | 108% | 103% | 109% | 103% | 102% | 99.1% | 100% | – | 103% | 111% | 101% | 107% | 103 |
| COC(=O)[C@]12CC[C@@H](C)[C@H](C)[C@@H]1C1=CC[C@@H]3[C@@]4(C)C(C=O)=C[C@@](C)(COC(C)=O)C4=CC[C@@]3(C)[C@]1(C)CC2 | -6.88% (active) | 5.59% (active) | -65.5% (active) | -26.6% (active) | -58.9% (active) | -3.01% (active) | 0.263% (active) | -50.8% (active) | -41.3% (active) | -48.4% (active) | -41.6% (active) | -31.5% (active) | 15.7% | 29.8% | – | -36.6% (active) | -11.1% (active) | -93.7% (active) | -60.2% (active) | 12.7 |

From PubChem BioAssay (NCI)
